Test results taken from paper PMC7862700, “An all-to-all approach to the identification of sequence-specific readers for epigenetic DNA modifications on cytosine”.

Assays:
Assay in all cases: DAPPL (digital affinity profiling via proximity ligation, sequencing); 10 mM Tris-HCl pH 7.5, 50 mM NaCl, 1 mM DTT, 4% glycerol, room temperature, 30 min; GST-TFs on glutathione beads, 16-mer random dsDNA library, 0.1% formaldehyde crosslink after washing; high values mean tight binding
[1] = molecular target: T1, FLI1 (Homo sapiens, UniProt Q01543 1-452); conditions: protein: recombinant; tags: N-terminal GST; dsDNA, one strand shown
T1 sequence: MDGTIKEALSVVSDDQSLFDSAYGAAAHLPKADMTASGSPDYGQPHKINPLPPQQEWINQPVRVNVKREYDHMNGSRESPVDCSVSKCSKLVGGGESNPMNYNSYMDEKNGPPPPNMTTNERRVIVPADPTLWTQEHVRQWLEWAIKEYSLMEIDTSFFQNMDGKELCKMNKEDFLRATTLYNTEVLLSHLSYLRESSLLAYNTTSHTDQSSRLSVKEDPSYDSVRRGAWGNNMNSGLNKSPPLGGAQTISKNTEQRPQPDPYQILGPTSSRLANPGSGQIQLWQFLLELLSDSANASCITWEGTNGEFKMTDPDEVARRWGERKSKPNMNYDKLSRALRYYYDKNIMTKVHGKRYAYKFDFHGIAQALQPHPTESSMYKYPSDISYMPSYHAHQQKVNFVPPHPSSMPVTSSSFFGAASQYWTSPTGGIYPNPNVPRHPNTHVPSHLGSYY
How it was run: (§1)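 The binding signal reported is, for every hexamer, its read frequency for a factor over its read frequency for the tag-only sample. Reads came from pools of yeast-expressed, GST-fused human transcription factors on glutathione beads, barcoded with DNA and mixed with that sample, which were incubated with 200 nmole of a random double-stranded 16-mer DNA library in Tris/NaCl/DTT/glycerol buffer at room temperature for 30 min. After washing, the pools were crosslinked with 0.1% formaldehyde, proximity-ligated with BsaI/T4 ligase for 1 h at 37 °C, PCR-amplified and sequenced on an Illumina NextSeq500.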

[2] = molecular target: T2, ELK1 (Homo sapiens, UniProt P19419 1-428); conditions: protein: recombinant; tags: N-terminal GST; dsDNA, one strand shown
T2 sequence: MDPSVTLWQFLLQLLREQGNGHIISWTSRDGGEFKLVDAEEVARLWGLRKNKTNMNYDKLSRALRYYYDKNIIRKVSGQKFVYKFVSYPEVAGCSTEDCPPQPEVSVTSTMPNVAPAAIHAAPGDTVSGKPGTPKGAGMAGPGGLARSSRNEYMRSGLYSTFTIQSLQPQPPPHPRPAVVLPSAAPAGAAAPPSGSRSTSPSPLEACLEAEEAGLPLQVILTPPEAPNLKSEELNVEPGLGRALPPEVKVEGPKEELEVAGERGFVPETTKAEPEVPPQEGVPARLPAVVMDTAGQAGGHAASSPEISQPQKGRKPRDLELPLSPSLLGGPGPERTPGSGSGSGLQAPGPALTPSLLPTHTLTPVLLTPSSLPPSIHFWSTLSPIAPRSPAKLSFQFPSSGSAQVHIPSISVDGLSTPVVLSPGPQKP
How it was run: as §1

[3] = molecular target: T3, GABPA (Homo sapiens, UniProt Q06546 1-454); conditions: protein: recombinant; tags: N-terminal GST; dsDNA, one strand shown
T3 sequence: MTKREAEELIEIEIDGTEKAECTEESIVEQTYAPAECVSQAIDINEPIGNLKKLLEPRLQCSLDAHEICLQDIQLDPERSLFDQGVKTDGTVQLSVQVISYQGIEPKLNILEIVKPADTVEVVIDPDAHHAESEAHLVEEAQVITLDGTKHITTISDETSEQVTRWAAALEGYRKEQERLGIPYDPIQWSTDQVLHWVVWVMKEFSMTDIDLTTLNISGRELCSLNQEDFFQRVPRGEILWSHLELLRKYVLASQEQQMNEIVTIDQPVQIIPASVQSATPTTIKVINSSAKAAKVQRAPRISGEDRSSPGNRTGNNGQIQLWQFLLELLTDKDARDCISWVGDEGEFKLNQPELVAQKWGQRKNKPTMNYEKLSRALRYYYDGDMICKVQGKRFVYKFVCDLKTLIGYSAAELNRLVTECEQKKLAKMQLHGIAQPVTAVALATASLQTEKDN
How it was run: as §1

[4] = molecular target: ELF1 (Homo sapiens, UniProt P32519 1-619); conditions: protein: recombinant; tags: N-terminal GST; dsDNA, one strand shown
ELF1, sequence (P32519 whole entry): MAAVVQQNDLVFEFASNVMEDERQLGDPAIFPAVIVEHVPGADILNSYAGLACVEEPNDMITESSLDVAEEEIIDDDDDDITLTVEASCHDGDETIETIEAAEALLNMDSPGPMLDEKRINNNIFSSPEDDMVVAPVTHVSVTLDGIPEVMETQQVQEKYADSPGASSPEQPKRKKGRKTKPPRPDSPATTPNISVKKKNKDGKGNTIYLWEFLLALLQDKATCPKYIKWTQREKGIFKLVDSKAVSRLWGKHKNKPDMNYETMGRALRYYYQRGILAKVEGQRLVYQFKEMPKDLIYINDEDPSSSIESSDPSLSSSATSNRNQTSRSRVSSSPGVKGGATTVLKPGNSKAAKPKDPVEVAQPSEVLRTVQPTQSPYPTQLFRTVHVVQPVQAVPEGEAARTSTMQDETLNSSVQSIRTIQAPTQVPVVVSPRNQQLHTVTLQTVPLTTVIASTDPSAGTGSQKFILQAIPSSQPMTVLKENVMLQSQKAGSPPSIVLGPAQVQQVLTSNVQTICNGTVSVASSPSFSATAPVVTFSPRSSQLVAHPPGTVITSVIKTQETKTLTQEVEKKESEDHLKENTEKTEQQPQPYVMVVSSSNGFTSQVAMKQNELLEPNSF
How it was run: as §1

[5] = molecular target: T4, EHF (Homo sapiens, UniProt Q9NZC4 1-300); conditions: protein: recombinant; tags: N-terminal GST; dsDNA, one strand shown
T4 sequence: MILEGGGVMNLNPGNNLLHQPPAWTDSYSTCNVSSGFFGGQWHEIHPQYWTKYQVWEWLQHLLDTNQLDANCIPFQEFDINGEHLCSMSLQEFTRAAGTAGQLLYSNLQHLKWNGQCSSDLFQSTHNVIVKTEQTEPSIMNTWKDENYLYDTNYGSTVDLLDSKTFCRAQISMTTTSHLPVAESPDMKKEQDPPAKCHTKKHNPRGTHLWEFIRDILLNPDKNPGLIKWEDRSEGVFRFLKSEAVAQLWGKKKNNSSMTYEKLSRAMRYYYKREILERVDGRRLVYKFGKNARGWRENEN
How it was run: as §1

[6] = molecular target: SPI1 (Homo sapiens, UniProt P17947 1-270); conditions: protein: recombinant; tags: N-terminal GST; dsDNA, one strand shown
How it was run: as §1

[7] = molecular target: SPIB (Homo sapiens, UniProt Q01892 1-262); conditions: protein: recombinant; tags: N-terminal GST; dsDNA, one strand shown
SPIB, sequence (Q01892 whole entry): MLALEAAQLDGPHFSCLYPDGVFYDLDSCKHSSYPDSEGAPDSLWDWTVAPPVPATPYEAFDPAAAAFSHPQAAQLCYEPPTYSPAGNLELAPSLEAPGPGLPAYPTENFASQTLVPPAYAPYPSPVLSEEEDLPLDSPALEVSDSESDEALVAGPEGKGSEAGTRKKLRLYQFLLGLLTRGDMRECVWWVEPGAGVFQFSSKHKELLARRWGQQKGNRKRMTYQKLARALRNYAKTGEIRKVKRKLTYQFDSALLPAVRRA
How it was run: as §1

[8] = molecular target: T5, ELK3 (Homo sapiens, UniProt P41970 1-407); conditions: protein: recombinant; tags: N-terminal GST; dsDNA, one strand shown
T5 sequence: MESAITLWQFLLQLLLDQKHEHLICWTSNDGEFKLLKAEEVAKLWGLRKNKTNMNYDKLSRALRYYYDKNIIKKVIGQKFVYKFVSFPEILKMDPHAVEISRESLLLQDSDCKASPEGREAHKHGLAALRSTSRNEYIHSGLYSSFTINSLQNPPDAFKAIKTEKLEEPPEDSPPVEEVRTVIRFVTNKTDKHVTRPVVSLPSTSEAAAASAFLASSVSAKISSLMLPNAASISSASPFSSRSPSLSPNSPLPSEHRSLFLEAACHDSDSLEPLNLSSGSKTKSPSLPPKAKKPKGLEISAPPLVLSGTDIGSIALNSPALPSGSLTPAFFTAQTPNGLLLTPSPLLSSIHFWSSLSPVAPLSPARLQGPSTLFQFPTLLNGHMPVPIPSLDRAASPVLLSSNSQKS
How it was run: as §1

[9] = molecular target: ETV5 (Homo sapiens, UniProt P41161 1-510); conditions: protein: recombinant; tags: N-terminal GST; dsDNA, one strand shown
ETV5, sequence (P41161 whole entry): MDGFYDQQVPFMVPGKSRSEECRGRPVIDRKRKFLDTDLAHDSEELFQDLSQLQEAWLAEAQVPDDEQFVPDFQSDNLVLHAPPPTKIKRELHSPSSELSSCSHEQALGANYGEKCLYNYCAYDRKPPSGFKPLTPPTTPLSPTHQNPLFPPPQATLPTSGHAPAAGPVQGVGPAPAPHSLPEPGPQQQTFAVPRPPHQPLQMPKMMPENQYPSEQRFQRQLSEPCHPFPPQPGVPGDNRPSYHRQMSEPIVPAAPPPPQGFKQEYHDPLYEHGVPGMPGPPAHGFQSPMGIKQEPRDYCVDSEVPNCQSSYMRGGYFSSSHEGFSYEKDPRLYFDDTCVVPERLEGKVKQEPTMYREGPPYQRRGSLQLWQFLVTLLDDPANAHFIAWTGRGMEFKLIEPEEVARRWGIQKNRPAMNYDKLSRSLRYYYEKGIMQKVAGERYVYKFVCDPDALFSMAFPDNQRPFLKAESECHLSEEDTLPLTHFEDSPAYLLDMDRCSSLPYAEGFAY
How it was run: as §1

[10] = molecular target: HSF1 (Homo sapiens, UniProt Q00613 1-529); conditions: protein: recombinant; tags: N-terminal GST; chain copies: 3; dsDNA, one strand shown
HSF1, sequence (Q00613 whole entry): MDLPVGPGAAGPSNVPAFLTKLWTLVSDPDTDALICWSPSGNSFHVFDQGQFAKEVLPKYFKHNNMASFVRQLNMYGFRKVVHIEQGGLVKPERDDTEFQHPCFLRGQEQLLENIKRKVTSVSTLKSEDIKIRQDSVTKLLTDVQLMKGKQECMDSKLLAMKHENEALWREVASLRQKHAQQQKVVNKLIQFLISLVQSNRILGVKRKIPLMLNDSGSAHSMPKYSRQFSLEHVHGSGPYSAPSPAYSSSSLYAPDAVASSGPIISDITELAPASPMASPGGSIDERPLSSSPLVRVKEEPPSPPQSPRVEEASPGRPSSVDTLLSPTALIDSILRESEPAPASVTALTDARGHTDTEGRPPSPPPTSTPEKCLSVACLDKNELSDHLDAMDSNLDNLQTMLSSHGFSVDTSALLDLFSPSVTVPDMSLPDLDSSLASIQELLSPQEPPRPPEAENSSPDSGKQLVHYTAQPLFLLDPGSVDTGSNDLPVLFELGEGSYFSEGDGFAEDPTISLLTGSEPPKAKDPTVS
How it was run: as §1

[11] = molecular target: ELF4 (Homo sapiens, UniProt Q99607 1-663); conditions: protein: recombinant; tags: N-terminal GST; dsDNA, one strand shown
ELF4, sequence (Q99607 whole entry): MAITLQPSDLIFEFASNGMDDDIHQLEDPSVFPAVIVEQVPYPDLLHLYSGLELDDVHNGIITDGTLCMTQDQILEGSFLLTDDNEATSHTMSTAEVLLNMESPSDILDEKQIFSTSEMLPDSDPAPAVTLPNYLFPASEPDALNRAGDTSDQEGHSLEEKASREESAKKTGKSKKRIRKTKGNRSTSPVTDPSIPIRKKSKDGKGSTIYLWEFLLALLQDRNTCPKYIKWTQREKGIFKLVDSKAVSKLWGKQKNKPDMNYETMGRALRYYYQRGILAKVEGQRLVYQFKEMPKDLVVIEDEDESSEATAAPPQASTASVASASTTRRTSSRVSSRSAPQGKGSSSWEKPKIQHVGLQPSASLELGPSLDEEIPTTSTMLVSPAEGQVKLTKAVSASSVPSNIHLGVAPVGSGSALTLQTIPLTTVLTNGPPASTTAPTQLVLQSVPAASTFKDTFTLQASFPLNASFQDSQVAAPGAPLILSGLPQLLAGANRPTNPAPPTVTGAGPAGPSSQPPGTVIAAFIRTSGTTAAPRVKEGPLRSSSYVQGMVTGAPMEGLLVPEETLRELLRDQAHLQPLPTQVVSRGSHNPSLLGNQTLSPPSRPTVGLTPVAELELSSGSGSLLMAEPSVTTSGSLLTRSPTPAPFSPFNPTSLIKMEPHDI
How it was run: as §1

[12] = molecular target: T6, ELK4 (Homo sapiens, UniProt P28324-2 1-405); conditions: protein: recombinant; tags: N-terminal GST; dsDNA, one strand shown
T6 sequence: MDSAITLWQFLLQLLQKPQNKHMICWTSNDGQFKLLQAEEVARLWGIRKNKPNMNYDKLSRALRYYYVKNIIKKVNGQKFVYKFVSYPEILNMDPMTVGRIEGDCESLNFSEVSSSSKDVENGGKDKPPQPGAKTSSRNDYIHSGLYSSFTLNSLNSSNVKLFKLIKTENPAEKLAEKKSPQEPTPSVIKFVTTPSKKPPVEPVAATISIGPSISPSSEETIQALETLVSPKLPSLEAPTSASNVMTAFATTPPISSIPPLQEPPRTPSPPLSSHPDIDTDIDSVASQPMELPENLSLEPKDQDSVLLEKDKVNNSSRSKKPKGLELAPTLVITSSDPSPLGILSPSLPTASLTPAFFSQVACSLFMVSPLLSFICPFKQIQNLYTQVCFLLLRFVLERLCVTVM
How it was run: as §1

[13] = molecular target: T7, ETV2 (Homo sapiens, UniProt O00321 1-342); conditions: protein: recombinant; tags: N-terminal GST; dsDNA, one strand shown
T7 sequence: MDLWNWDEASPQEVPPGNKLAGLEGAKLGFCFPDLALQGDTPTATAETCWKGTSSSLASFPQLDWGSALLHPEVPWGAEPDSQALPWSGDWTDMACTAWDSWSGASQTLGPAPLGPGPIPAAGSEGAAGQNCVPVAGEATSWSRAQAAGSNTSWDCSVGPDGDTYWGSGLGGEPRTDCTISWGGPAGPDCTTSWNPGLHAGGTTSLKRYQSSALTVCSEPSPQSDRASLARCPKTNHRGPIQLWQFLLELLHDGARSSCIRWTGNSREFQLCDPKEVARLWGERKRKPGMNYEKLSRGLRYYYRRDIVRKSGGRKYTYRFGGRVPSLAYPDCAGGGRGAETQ
How it was run: as §1

[14] = molecular target: T8, ELF3 (Homo sapiens, UniProt P78545 1-371); conditions: protein: recombinant; tags: N-terminal GST; dsDNA, one strand shown
T8 sequence: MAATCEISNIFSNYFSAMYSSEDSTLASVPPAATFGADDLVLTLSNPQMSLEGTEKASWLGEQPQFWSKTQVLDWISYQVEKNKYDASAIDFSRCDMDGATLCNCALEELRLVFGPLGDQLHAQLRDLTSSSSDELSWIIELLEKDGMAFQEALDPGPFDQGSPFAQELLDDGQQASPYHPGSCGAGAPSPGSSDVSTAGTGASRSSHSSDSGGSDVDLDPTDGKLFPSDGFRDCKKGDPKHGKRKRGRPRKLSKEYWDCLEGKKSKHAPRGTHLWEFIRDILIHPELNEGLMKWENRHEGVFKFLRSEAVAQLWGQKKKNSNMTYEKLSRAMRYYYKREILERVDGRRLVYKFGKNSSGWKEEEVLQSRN
How it was run: as §1

[15] = molecular target: ETV1 (Homo sapiens, UniProt P50549 1-477); conditions: protein: recombinant; tags: N-terminal GST; dsDNA, one strand shown
ETV1, sequence (P50549 whole entry): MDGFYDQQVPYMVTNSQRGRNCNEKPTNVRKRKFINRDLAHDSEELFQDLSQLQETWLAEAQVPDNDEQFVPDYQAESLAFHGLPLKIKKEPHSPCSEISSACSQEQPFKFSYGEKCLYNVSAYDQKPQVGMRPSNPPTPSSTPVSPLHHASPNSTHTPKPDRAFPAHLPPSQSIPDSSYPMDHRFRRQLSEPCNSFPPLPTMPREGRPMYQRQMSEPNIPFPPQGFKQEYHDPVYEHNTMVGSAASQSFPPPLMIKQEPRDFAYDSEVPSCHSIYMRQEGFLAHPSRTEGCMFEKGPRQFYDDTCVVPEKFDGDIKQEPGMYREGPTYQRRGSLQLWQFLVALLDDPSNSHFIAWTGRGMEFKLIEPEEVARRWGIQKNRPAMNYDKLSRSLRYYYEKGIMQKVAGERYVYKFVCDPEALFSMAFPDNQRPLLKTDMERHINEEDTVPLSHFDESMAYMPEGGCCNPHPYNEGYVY
How it was run: as §1

[16] = molecular target: T9, ERG (Homo sapiens, UniProt P11308 1-479); conditions: protein: recombinant; tags: N-terminal GST; dsDNA, one strand shown
T9 sequence: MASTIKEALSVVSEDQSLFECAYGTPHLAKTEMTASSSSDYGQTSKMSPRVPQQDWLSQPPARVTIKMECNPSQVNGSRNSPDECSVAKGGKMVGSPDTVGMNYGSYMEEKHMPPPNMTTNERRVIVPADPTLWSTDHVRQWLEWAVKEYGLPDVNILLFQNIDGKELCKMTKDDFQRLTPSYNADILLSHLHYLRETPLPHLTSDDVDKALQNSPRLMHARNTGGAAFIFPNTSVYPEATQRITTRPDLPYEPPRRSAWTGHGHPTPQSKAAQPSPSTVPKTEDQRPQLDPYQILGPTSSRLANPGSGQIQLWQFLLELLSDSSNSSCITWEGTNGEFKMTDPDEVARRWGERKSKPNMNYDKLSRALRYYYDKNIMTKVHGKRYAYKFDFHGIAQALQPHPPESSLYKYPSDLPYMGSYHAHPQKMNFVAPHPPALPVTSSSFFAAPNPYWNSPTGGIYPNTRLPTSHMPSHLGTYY
How it was run: as §1

[17] = molecular target: T10, FEV (Homo sapiens, UniProt Q99581 1-238); conditions: protein: recombinant; tags: N-terminal GST; dsDNA, one strand shown
T10 sequence: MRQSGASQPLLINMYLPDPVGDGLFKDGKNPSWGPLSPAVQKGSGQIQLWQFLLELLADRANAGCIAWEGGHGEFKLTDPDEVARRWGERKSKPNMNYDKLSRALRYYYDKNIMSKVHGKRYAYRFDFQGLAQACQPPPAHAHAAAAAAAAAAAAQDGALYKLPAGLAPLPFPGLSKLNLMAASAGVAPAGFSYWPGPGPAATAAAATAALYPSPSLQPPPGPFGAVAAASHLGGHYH
How it was run: as §1

Row | Sequence | binding signal [1] | binding signal [2] | binding signal [3] | binding signal [4] | binding signal [5] | binding signal [6] | binding signal [7] | binding signal [8] | binding signal [9] | binding signal [10] | binding signal [11] | binding signal [12] | binding signal [13] | binding signal [14] | binding signal [15] | binding signal [16] | binding signal [17]
1 | CGAGTT | 1.16 fold enrichment (6-mer frequency, TF over GST control) | 1.1 fold enrichment (6-mer frequency, TF over GST control) | 1.02 fold enrichment (6-mer frequency, TF over GST control) | 1.16 fold enrichment (6-mer frequency, TF over GST control) | 1.04 fold enrichment (6-mer frequency, TF over GST control) | 1.09 fold enrichment (6-mer frequency, TF over GST control) | 1.07 fold enrichment (6-mer frequency, TF over GST control) | 1.14 fold enrichment (6-mer frequency, TF over GST control) | 1.1 fold enrichment (6-mer frequency, TF over GST control) | 1.07 fold enrichment (6-mer frequency, TF over GST control) | 1.06 fold enrichment (6-mer frequency, TF over GST control) | 1.1 fold enrichment (6-mer frequency, TF over GST control) | 1.11 fold enrichment (6-mer frequency, TF over GST control) | 1.16 fold enrichment (6-mer frequency, TF over GST control) | 1.04 fold enrichment (6-mer frequency, TF over GST control) |  | 
2 | AGCATC | 1.03 fold enrichment (6-mer frequency, TF over GST control) | 1.12 fold enrichment (6-mer frequency, TF over GST control) | 1.03 fold enrichment (6-mer frequency, TF over GST control) | 1.02 fold enrichment (6-mer frequency, TF over GST control) | 1.02 fold enrichment (6-mer frequency, TF over GST control) |  | 1.02 fold enrichment (6-mer frequency, TF over GST control) | 1.1 fold enrichment (6-mer frequency, TF over GST control) | 1.03 fold enrichment (6-mer frequency, TF over GST control) | 1.02 fold enrichment (6-mer frequency, TF over GST control) | 1.02 fold enrichment (6-mer frequency, TF over GST control) |  |  |  | 1.08 fold enrichment (6-mer frequency, TF over GST control) | 1.04 fold enrichment (6-mer frequency, TF over GST control) | 1.07 fold enrichment (6-mer frequency, TF over GST control)
